# Biological target: Tyrosine-protein kinase HCK (Homo sapiens) (UniProt P08631)
# Details: at 10 µM
# Chain of Tyrosine-protein kinase HCK (Homo sapiens) (P08631 2-526 limits assumed): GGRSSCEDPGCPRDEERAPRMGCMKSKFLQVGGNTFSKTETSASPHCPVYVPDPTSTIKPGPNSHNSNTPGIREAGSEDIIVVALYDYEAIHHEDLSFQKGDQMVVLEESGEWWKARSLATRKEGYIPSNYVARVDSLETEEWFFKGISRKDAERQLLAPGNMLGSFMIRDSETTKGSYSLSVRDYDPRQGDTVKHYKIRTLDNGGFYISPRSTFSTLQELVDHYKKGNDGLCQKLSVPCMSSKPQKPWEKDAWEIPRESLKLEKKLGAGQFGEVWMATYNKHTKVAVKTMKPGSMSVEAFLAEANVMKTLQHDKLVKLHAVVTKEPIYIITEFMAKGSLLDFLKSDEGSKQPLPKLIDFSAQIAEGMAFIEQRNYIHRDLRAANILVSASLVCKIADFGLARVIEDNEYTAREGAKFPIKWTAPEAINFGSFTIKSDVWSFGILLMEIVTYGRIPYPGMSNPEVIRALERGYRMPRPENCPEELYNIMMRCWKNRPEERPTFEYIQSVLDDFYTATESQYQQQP
row,SMILES,residual activity [%]
1,O=C(Nc1cccc(Nc2cc(Nc3cccc(C(F)(F)F)c3)ncn2)c1)C1CC1,83
2,COc1ccc(CNc2nc(N(CCO)CCO)nc3c2ncn3C(C)C)cc1,91
3,O=c1cc(-c2cccc3c2Sc2ccccc2S3)oc(N2CCOCC2)c1,100
4,COc1ccc(S(=O)(=O)N(CCO)c2ccccc2CN(C)C/C=C/c2ccc(Cl)cc2)cc1,90
5,Cn1cnc2cc3c(Nc4cccc(Br)c4)ncnc3cc21,25
6,NC(=O)c1ccc2[nH]c(-c3ccc(Oc4ccc(Cl)cc4)cc3)nc2c1,89
7,CCC(=O)Nc1ccc2ncnc(Nc3cccc(Br)c3)c2c1,66
8,CN(C)c1ccc(/C=C2\C(=O)Nc3ccccc32)cc1,77
9,Nc1ccc2ncnc(NCCc3ccc(Oc4ccccc4)cc3)c2c1,89
10,O=Nc1c(-c2c(O)[nH]c3ccccc23)[nH]c2ccccc12,1
11,CO[C@H]1C[C@@H]2CC[C@@H](C)[C@@](O)(O2)C(=O)C(=O)N2CCCC[C@H]2C(=O)O[C@H]([C@H](C)C[C@@H]2CC[C@@H](O)[C@H](OC)C2)CC(=O)[C@H](C)/C=C(\C)[C@@H](O)[C@@H](OC)C(=O)[C@H](C)C[C@H](C)/C=C/C=C/C=C/1C,87
12,Cc1nc2cc3nc(-c4cccs4)cnc3cc2n1C,34
13,COc1ccc(C(=O)Nc2sc3c(c2C(N)=O)CCCC3)cc1OC,94
14,O=C1Nc2ccccc2/C1=C1/Nc2ccccc2/C1=N\OCCC(O)CO (stereo unspecified),7
15,c1ccc(-c2n[nH]cc2-c2ccnc3ccccc23)nc1,69
16,COc1cccc(-c2cc(=O)c3ccccc3o2)c1N,105

# Source: ChEMBL document CHEMBL2218924, “A broad activity screen in support of a chemogenomic map for kinase signalling research and drug discovery” (Biochem J, 2013)
